Screening data (PubChem BioAssay)
Shown are actives, neighbours in structure and some others; about 7.3% of the full set was active somewhere.
FLuc modulator: inhibits or activates purified firefly luciferase, miR-21 counter-screen; purified FLuc, Km substrates, luminescence inhibition; Potency, µM (highest dose often 57.5 µM), inactives show top-dose activity change, negative = inhibition, hits mostly inhibitors; AID 588342; actives 6.9% (n = 360,000);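 note: plate controls were vehicle for no effect and reference inhibitor for full effect; nearly all actives have a fitted effect of over 55% in size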
Target sequence (P08659 whole entry, looked up): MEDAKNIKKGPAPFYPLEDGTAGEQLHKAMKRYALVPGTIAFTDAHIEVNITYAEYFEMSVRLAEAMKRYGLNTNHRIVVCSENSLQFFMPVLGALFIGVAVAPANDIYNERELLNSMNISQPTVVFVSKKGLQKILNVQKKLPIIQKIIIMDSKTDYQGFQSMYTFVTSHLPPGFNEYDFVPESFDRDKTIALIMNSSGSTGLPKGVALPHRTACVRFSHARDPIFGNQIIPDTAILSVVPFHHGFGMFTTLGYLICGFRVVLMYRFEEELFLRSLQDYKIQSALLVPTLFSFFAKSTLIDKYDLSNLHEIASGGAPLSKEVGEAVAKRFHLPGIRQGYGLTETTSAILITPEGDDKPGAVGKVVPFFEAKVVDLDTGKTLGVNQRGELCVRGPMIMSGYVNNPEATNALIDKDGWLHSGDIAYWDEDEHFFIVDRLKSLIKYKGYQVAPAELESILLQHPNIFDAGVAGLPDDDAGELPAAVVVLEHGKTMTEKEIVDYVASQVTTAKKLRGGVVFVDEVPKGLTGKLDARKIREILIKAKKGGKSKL
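Purified P. pyralis luciferase, 10 nM final, with Km-level 10 uM D-luciferin and 10 uM ATP in 50 mM Tris acetate pH 7.5, 10 mM Mg acetate, 0.01% Tween-20, 0.05% BSA; 6-point qHTS titration about 60 µM downward; luminescence read.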
ELG1 genotox: inducers of genotoxicity in HEK293T ELG1-luciferase cells; actives 1.3% (n = 330,000); HEK293T ELG1-luciferase reporter, luminescence, 16 h; Potency, µM (doses to about 46 µM), inactives show at the highest dose activity change, positive = activation, usual class: activators; AID 504466; note: % of control where 0% means no effect; nearly all actives have a fitted effect of over 60% in size
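Screening used a luciferase reporter fused to human ELG1 in HEK293T cells. Luminescence was read on a CCD plate imager after 16 hr exposure and 30 min ONE-Glo incubation.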
NPC1 promoter act: activators of NPC1 promoter; Potency, µM (top dose mostly 9.22 µM), for the others: at the top dose activation, hits mostly activators; Huh7 NPC1 promoter luciferase reporter, 24 h; actives 2.4% (n = 320,000); note: % of control where 0% means no effect; nearly all actives have a fitted effect of over 60% in size
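Huh7 cells stably carrying NPC1 promoter–luciferase, plated in Opti-MEM with 10% FBS for 2 h, were exposed to compound in DMSO for 24 h at 37 °C; luciferase reagent was added for 10 min and luminescence read.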
SMN2 splice up: SMN2 splice variant enhancement | HEK293 SMN2-luciferase splicing reporter, luminescence, 30-36 h | actives 2.8% (n = 210,000) | Potency, µM (doses to about 46.1 µM), without a hit: top-dose activity change, positive = activation, hits mostly activators; note: % of control where 0% means no effect; nearly all actives have a fitted effect of over 55% in size
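HEK293 cells carry an SMN2 minigene-luciferase reporter in which exon 7 inclusion puts luciferase in frame. Cells were seeded at 2000 cells/well, attached for 10-12 hours, then exposed to compounds for 30-36 hours at 37C before ONE-Glo luminescence.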
uPA surface inh: blocks generation of uPA at the cell surface. Potency, µM (titrated, usually from 38.3 µM), without a hit: at the highest dose activity change, negative = inhibition, usual class: inhibitors. actives 0.31% (n = 330,000). AID 540303. cell surface uPA generation assay, qHTS; active = well fitted inhibition curve with a large enough effect; inconclusive = small, poorly fitted or top-dose-only effect; inactive = no such curve, though single readings can be large or run the other way; tested in mouse RAW 264.7 cells; note: % is set by controls: 0 for no effect and ±100 for the full control effect; nearly all actives have a fitted effect of over 55% in size
Rab9 promoter act: activates the Rab9 promoter; actives 2.8% (n = 320,000); Huh7 Rab9 promoter-luciferase reporter, luminescence, 24 h; Potency, µM (top dose mostly 9.22 µM), for inactives: top-dose activation, negative = inhibition, hits mostly activators; note: % of control where 0% means no effect; nearly all actives have a fitted effect of over 60% in size
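Quantitative HTS format; Huh7 Rab9-luciferase reporter cells (1500/well) receive compound 2 h post-plating, incubate 24 h at 37 °C, then get luciferase reagent for 10 min before luminescence reading.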
Active calls of the source: *; ? = inconclusive; nt = no result shown; ! = not confirmed by another sample; [ ] = another dose, or the depositor's remark. Unless noted, calls come from the whole dose curve; as a rule, active = well fitted curve in the direction sought with a large enough effect; inconclusive = small, poorly fitted or top-dose-only effect, or another doubt; inactive = no such curve, though single readings can be large; an effect the other way counts as inactive or inconclusive. Potency is the fitted concentration of half-maximal effect.

SMILES | FLuc modulator | ELG1 genotox | NPC1 promoter act | SMN2 splice up | uPA surface inh | Rab9 promoter act
O=C(CSc1ncnc2c1oc1ccccc12)c1cccs1 | ? | ? | 2.82µM* | 23.9% | 5.9% | 3.98µM*
CC(=O)Nc1ccc2nc(SCC(=O)Nc3ccc(N4CCOCC4)c(Cl)c3)sc2c1 | 8.49µM* | 0.0% | ? | ? | 4.1% | ?
C/C=C(/C)C(=O)Nc1cccc(C2=NOC3(C2)C[C@H](C(N)=O)N(C(=O)Cc2ccc([N+](=O)[O-])cc2)C3)c1 (stereo partly drawn) | 4.8% | 4.7% | -0.9% | nt | 13.0% | -0.9%
CC(NC(=O)c1cc(COc2c(F)cccc2F)on1)c1cnn(-c2ccccc2)c1 (stereo not drawn) | 16.9µM* | 18.2% | 23.4% | nt | 9.7% | ?
CC(Cc1ccco1)NC(=O)c1cccc(S(=O)(=O)N(C)C)c1 (stereo not drawn) | ? | 14.6µM* | ? | nt | -2.4% | ?
COC(=O)[C@H](Cc1ccccc1)NC(=O)c1ccc2ccccc2n1 | 6.75µM* | 3.4% | 0.2% | nt | nt | 2.0%
COc1ccccc1CNC(=O)CN1C(=O)CCc2cc(S(=O)(=O)N3CCOCC3)ccc21 | -0.2% | nt | nt | nt | nt | nt
O=C(Nc1cccc(C(=O)N2CCCCC2)c1)c1nsc2ccccc12 | 5.36µM* | nt | nt | nt | nt | nt
COc1nc(-c2ccccc2)cc(-c2ccc(OC)c(OC)c2)n1 | ? | -12.3% | 5.4% | 20.0% | nt | 7.7%
CCOc1ccc(N=C/C=C/c2ccccc2)c(O)c1 | 8.49µM* | ? | ? | nt | 3.6% | ?
O=c1c2cn[nH]c2[nH]c(=S)n1-c1ccccc1F | 1.2µM* | 6.51µM* | 2.82µM* | 14.1µM* | 7.9% | ?
Cn1c(=O)c2c(nc(SCC(=O)Nc3ccc(F)cc3F)n2Cc2ccccc2)n(C)c1=O | -4.5% | nt | nt | -0.6% | nt | nt
Cc1c(Cl)ccc2sc(NC(=O)c3ccc(S(=O)(=O)N4CCCc5ccccc54)cc3)nc12 | -0.7% | nt | nt | nt | nt | nt
Cc1cccc(Nc2nc(N)nc(CSC(=S)N3CCOCC3)n2)c1 | -3.9% | 16.6% | ? | nt | 7.6% | ?
COc1ccccc1CNC(=O)Cc1csc(NC(=O)Nc2ccccc2OC)n1 | 6.4% | -8.4% | -1.3% | nt | -0.3% | -1.1%
CC1CCc2c(sc(/N=C/c3ccco3)c2C(N)=O)C1 (stereo not drawn) | 5.36µM* | ? | ? | nt | -1.0% | 28.1%
O=C(O)c1ccc(-c2ccccc2Cl)o1 | -17.9% | 2.1% | -3.0% | -3.9% | 0.3% | 0.6%
Cc1ccc(-n2c3c(c(=O)[nH]c2=O)C(NC(=O)C(C)(C)C)(C(F)(F)F)C(=O)N3)cc1 (stereo not drawn) | -1.0% | nt | nt | -2.7% | nt | nt
CCOC(=O)C1C(=O)C=C(c2ccc(NS(C)(=O)=O)cc2)CC1c1ccco1 (stereo not drawn) | -1.9% | -2.5% | -1.7% | -10.9% | -3.4% | 3.5%
CC(Sc1nnc(-c2ccncc2)n1C)C(=O)Nc1ccc(N2CCOCC2)cc1 (stereo not drawn) | -17.7% | 0.6% | 0.6% | nt | 3.4% | -3.0%
Cn1cccc1C(=O)C(=O)Nc1ccc(F)c(F)c1 | 10.7µM* | ? | 2µM* | 11.2µM* | -2.9% | 1.26µM*
O=C(/C=C/c1ccc2c(c1)OCCCO2)c1ccc2ccccc2c1O | 2.69µM* | ? | 3.16µM* | -34.3% | 2.9% | ?
CC1CCN(S(=O)(=O)c2ccc3c(c2)CCN3)CC1 | -5.4% | nt | nt | nt | nt | nt
Cc1ccc2nc(-c3ccccc3)cc(C(=O)N(C)CC(=O)Nc3ccccc3Br)c2c1 | 16.9µM* | -10.2% | 0.8% | nt | 9.7% | -0.6%
Cc1[nH]nc(N=CC2=C(O)CC(c3ccco3)CC2=O)c1-c1ccc(Cl)cc1 (stereo not drawn) | 2.8% | -7.6% | -1.0% | -35.1% | nt | 0.2%
SMILES | FLuc modulator | ELG1 genotox | NPC1 promoter act | SMN2 splice up | uPA surface inh | Rab9 promoter act
O=c1[nH]cnc2cc(-c3ccccc3)sc12 | 12µM* | ? | 3.55µM* | ? | -6.5% | ?
CCCOC(=O)c1ccc(Oc2coc3c(CN(CC)CC)c(O)ccc3c2=O)cc1 | 0.5% | -0.4% | -1.3% | -16.4% | 4.3% | 3.7%
CC(NC(N)=O)C(=O)OCC(=O)c1ccc(-c2ccccc2)cc1 (stereo not drawn) | 12µM* | 6.9% | 9.6% | 25.6% | 6.0% | 17.7%
O=C(Nc1ccccc1C(=O)N/N=C/c1ccco1)c1ccccc1 | 21.3µM* | 0.2% | -1.2% | -0.2% | -1.6% | 1.7%
COc1ccc(-c2cc(C(=O)N(C)CC(=O)Nc3cccc(F)c3)c3ccccc3n2)cc1 | 19µM* | -11.6% | -0.5% | nt | ? | -4.1%
Cn1c(=NC(=O)COc2ccccc2)sc2ccccc21 | 13.5µM* | -0.2% | 3.55µM* | 12.6µM* | -10.9% | 2µM*
COc1cccc(C2CC(=O)Nc3cc4c(cc32)CCC4)c1 (stereo not drawn) | 7.3% | -0.5% | -30.4% | nt | 11.2µM* | -29.0%
CC(C)C(NC(=O)c1ccccc1NC(=O)c1ccccc1)C(=O)NNC(=O)c1ccncc1 (stereo not drawn) | ? | 5.5% | -0.6% | nt | -1.6% | -0.5%
Cc1ccc(NC(=O)CSc2nnc3nc(C)cc(C)n23)cc1 | -4.6% | nt | nt | -3.0% | nt | nt
Cc1ccc(NC(=O)c2ocnc2C)cc1Cl | 12µM* | ? | ? | 14.1µM* | nt | 3.16µM*
O=C(/C=C/c1ccccc1Cl)Nc1ccc2c(c1)C(=O)NC2=O | ? | -4.0% | -1.7% | -14.1% | ? | 2.2%
NC(=S)NCCCC(N)C(=O)O (stereo not drawn) | nt | nt | nt | -12.6% | nt | nt
COc1ccc(C)c2sc(=NC(=O)c3ccccc3)n(C)c12 | 2.13µM* | 6.51µM* | ? | 11.2µM* | 1.3% | 2.82µM*
CCN(CC)S(=O)(=O)c1cc(NC(=O)CSc2nnc(-c3cccs3)o2)ccc1C | -18.4% | 6.3% | 0.3% | 28.6% | -1.6% | -6.8%
COc1cccc(C(=O)N=c2sc3cc(S(C)(=O)=O)ccc3n2C)c1 | -14.2% | ? | ? | 7.1% | -2.1% | 3.55µM*
NS(=O)(=O)c1cc(C(=O)OCC(=O)c2ccc3c(c2)OCCO3)ccc1Cl | 0.213µM* | ? | 2.82µM* | -0.7% | ? | 2.82µM*
C=CCn1c(=O)c(C(=O)Nc2ccccc2C(=O)OCC)c(O)c2ccccc21 | 6.2% | -6.1% | 7.9% | 0.8% | -2.0% | 6.6%
O=C(CN1CCCCC1)Nc1nc(-c2ccc(F)c(F)c2)cs1 | ? | -18.6% | ? | nt | 0.7% | ?
CC(C)CSc1nsc(N)n1 | ? | 16.4µM* | ? | 19.7% | 5.4% | ?
CS(=O)(=O)Oc1ccc2c(c1)O/C(=C\C=C\c1ccccc1)C2=O | 7.57µM* | 0.6% | 7.4% | nt | -4.2% | -1.2%
O=C(/C=C/c1ccco1)N1CCCC(c2ccccc2)C1 (stereo not drawn) | ? | 3.8% | -0.6% | -6.4% | -6.1% | 22.4%
COc1ccccc1/C=C1\SC(=S)N(CCC(=O)Nc2ccc(C(=O)O)c(O)c2)C1=O | 6.01µM* | 4.2% | -1.2% | nt | 3.5% | 4.6%
Cc1cc(NC(=O)CSc2nnnn2C2CCCC2)no1 | 1.8% | 1.4% | -1.8% | 16.3% | 2.6% | -0.6%
COc1cccc(CNC(=O)Nc2ccc3c(c2)N(C)C(=O)c2ccccc2S3)c1 | -11.6% | nt | nt | nt | nt | nt
